# Screening results from PubChem.
# ARNT-TACC3 inh – ARNT/TACC3 interaction disruption. 390,000 compounds, 0.66% hits. AID 623870. AlphaScreen His-ARNT PAS-B/GST-TACC3 binding, luminescence; TACC3 fragment carries E629A point mutation. inhibition, % at 9.99 µM;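 active means mean inhibition of replicates at least 50% and at least half of replicates each reaching 50%; inconclusive means half or more replicates reach 50% but mean below 50%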;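 further: 0% = complete ARNT plus TACC3 wells and 100% = ARNT alone without TACC3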
# sPLA2-III inh – Blocks human group III sPLA2 activity | Q9NZ20 | QFRET BODIPY PC-A2 liposome hydrolysis, fluorescence | inhibition, % at 12.2 µM | 370,000 compounds, 0.56% hits;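 active means inhibition above mean plus 3 SD of compounds lying within the high and low control bounds, cut at about 19% in these data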;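 further: 0% = median of test compound wells and 100% = no enzyme DMSO wells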
# Rin1 Abl inh – blocks binding of human Rin1 to Abl; AID 588664; inhibition, % at 7.35 µM; 360,000 compounds, 0.4% hits; P00519+Q13671; TR-FRET Rin1/Abl binding, biochemical; in the data active means inhibition above about 5%, passing the limit was not always enough
# AI-2 QS mod – Vibrio harveyi AI-2 quorum sensing modulation. Vibrio harveyi JMH597 AI-2 luminescence/OD600 ratio, 9 h; active compounds read low; strain lacks LuxN and CqsS sensors; 0 = neutral-control median. activity change, % at 7.5 µM. 300,000 compounds, 0.4% hits; in the data active means activity change below about -75%, passing the limit was not always enough; inconclusive means no clear call, values can overlap the other calls;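 further: luminescence divided by OD600 gain over 9 h not by final OD600 alone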
# Numbers without * were called inactive; ? = inconclusive; · = no result given. Most compounds without a hit are left out; they make up all but 1.5% or so of the library.
SMILES,ARNT-TACC3 inh,sPLA2-III inh,Rin1 Abl inh,AI-2 QS mod
[O-][n+]1cccc2c(Br)cc(Br)c(O)c21,·,1.0,5.3,-197.3*
C[C@@H]1CN([C@H](C)CO)C(=O)c2cc(NS(=O)(=O)c3ccc(Cl)cc3)ccc2O[C@@H](C)CCCCO[C@@H]1CN(C)C(=O)c1ccncc1,-1.9,·,·,·
CCn1c2ccccc2c2cc(NC(=O)c3coc(=O)c(Br)c3)ccc21,·,8.5,-1.4,16.0
Cc1ccc(Sc2ccc(/C=N/O)cc2[N+](=O)[O-])cc1,-2.0,-7.6,1.9,-76.3*
Cc1ccc(Cn2ncc3c(NN)ncnc32)cc1,66.1*,-10.7,-0.8,17.5
O=C(CCNC(=O)c1ccco1)Nc1nc2ccccc2s1,-1.9,6.4,-2.0,·
CCc1ccc(C(=O)Nn2cnc3ccccc3c2=O)cc1,-8.6,4.4,3.7,-80.3*
Cc1ccnc2c1ccc1c(C)ccnc12,69.6*,·,-18.2,·
O=C(CCCN1C(=O)S/C(=C\c2ccccc2)C1=O)NNC(=O)c1ccccc1O,-0.3,24.5*,4.1,11.7
O=C(COC(=O)c1ccccc1[N+](=O)[O-])NCCCc1ccccc1,1.0,-0.2,1.0,1.9
CSc1ccc(/C=C/C(=O)c2ccc(O)cc2)cc1,-1.5,-17.9,4.9,-93.0*
Oc1ccc2ccccc2c1C=NC12CN3CCN(CN(C3)C1)C2,67.2*,-2.6,-3.4,8.3
C[C@H]1CN([C@@H](C)CO)C(=O)c2ccccc2-c2ccccc2CO[C@@H]1CN(C)S(=O)(=O)c1ccc(F)cc1,-4.8,·,·,·
Cc1ccccc1/C=N/Nc1nc2ccccc2[nH]1,18.5,-2.2,1.7,7.9
C[C@H]1CN([C@@H](C)CO)C(=O)Cc2cc(NC(=O)Cc3ccccc3)ccc2O[C@H]1CN(C)CC1CC1,-1.1,·,·,·
Cc1cc(C)cc(NC(=S)N2CCN(c3ccc(F)cc3)CC2)c1,-3.3,11.3,-1.7,5.6
COc1ccccc1CN(C)C[C@H]1OCc2cnnn2CCCC(=O)N([C@H](C)CO)C[C@H]1C,-2.4,·,·,·
CC(=O)Nc1ccc(S(=O)(=O)Nc2nc3ccccc3nc2Nc2ccc(C(=O)O)c(O)c2)cc1,39.9*,-40.6,2.7,·
O=C(Cc1ccccc1)N[C@@H]1C=C[C@H](CC(=O)N2CCOCC2)O[C@@H]1CO,5.3,·,·,·
NC(=S)N/N=C/c1ccccc1OC(=O)/C=C/c1ccccc1,34.4*,-2.6,-2.7,5.2
CO[C@H]1CN(C)C(=O)c2cc(NC(=O)C3CC3)ccc2OC[C@@H](C)N(Cc2cccnc2)C[C@@H]1C,-6.7,·,·,·
Cc1ccc(OCCN2CCNCC2)c([N+](=O)[O-])c1,2.2,-5.2,7.0,13.3
C[C@H](CO)N1C[C@H](C)[C@@H](CN(C)CC2CCCCC2)Oc2ccc(NC(=O)Cc3ccccc3)cc2CC1=O,25.3,·,·,·
Cc1cc(C(=O)Nc2cccc3c2O[C@H](CN(C)S(=O)(=O)c2c(C)noc2C)[C@H](C)CN([C@@H](C)CO)C3=O)n(C)n1,-1.2,·,·,·
Nn1c(SCC(=O)Nc2ccc3c(c2)OCCO3)nnc1-c1ccccn1,69.7*,-3.9,-2.0,33.6
SMILES,ARNT-TACC3 inh,sPLA2-III inh,Rin1 Abl inh,AI-2 QS mod
O=C(Nc1ccn(Cc2ccc(Cl)cc2)n1)c1ccccc1,-2.3,-1.1,2.6,-87.4*
C[C@H](CO)N1C[C@H](C)[C@@H](CN(C)C(=O)Nc2ccc3c(c2)OCO3)Oc2ncc(-c3cccnc3)cc2C1=O,16.4,·,·,·
Cc1ccc(C(=O)NC(=S)NNC(=O)c2ccc([N+](=O)[O-])cc2)cc1,30.3,6.5,0.7,-85.9*
Cc1ccc(Cn2c(=S)[nH]c3ccccc3c2=O)cc1,-3.2,7.8,-2.0,29.0
O=C(COC(=O)c1n[nH]c2ccccc12)Nc1ccccc1,-5.9,-7.9,2.7,-65.7
CN(C)c1ccc(-c2n[nH]c(=S)n2-c2ccccc2)cc1,6.6,12.6,1.5,11.5
Cc1ccc(C(=O)N/C(=C\c2ccc(-c3ccccc3[N+](=O)[O-])o2)C(=O)NCCN(C)C)cc1,21.5*,-6.9,1.5,7.7
O=C(NNC(=O)C12CC3CC(CC(C3)C1)C2)c1ccncc1,-8.0,1.2,2.5,15.9
C[C@H]1CCCCO[C@@H](CN(C)C)[C@@H](C)CN([C@@H](C)CO)C(=O)c2cc(NC(=O)CCC(F)(F)F)ccc2O1,-11.7,·,·,·
O=C(Nc1cccc(Cl)c1)Nc1csc([N+](=O)[O-])c1,3.4,-18.0,-0.2,-91.3*
C[C@H](NC(=O)c1ccco1)C(=O)Nc1nnc(SCc2ccccc2)s1,-11.8,-19.1,3.3,·
O=C(C[C@H]1CC[C@@H]2[C@H](COC[C@H](O)CN2C(=O)c2ccccc2F)O1)N1CCN(c2ccccc2)CC1,-0.7,·,·,·
COc1cc(-n2nc(C)c3c2OC(N)=C(C#N)C3c2ccccc2)c(Cl)c(Br)c1O (stereo not drawn),33.0*,-3.9,0.9,24.3
Cc1ccc2c(c1)C1CS(=O)(=O)N(CCc3ccccc3)CN1C2 (stereo not drawn),·,11.5,·,·
Oc1ccc(N=Nc2ccc3c(c2)OCCO3)c2ncccc12,2.9,5.0,9.2*,47.7
O=[N+]([O-])c1cccc(C=NNc2ccc3ccccc3n2)c1O,71.9*,0.5,-2.2,·
CN(C)C(=O)C[C@@H]1CC[C@@H](NS(=O)(=O)c2ccccc2)[C@@H](CO)O1,-10.3,·,·,·
COc1ccc([N+](=O)[O-])c(S(=O)(=O)c2ccc(Cl)cc2)n1,2.4,4.7,1.0,-145.0*
C[C@H]1CN([C@@H](C)CO)C(=O)Cc2cc(NC(=O)Nc3ccc(F)cc3)ccc2O[C@H]1CN(C)Cc1ccc(Oc2ccccc2)cc1,-8.3,·,·,·
Cc1ccc(C(c2cc(Cl)c3cccnc3c2O)N2CCN(C)CC2)cc1 (stereo not drawn),·,·,3.3,-169.4*
O=C(CSc1cccc2cccnc12)Nc1cccc(S(=O)(=O)N2CCOCC2)c1,25.6*,-6.4,-1.9,4.0
COc1ccc(CCNC(=O)C23CCC(C)(C(=O)C2Br)C3(C)C)cc1OC (stereo not drawn),49.3*,-3.1,-1.0,-1.8
COc1ccc(CC(=O)OCC(=O)Nc2cccc(Cl)c2)cc1,-15.5,-14.0,0.7,-70.5
Cc1n[nH]c(=S)n(/N=C/c2cccs2)c1=O,4.0,-0.3,0.3,-2.1
O=C(N[C@@H]1CC[C@@H](CCNS(=O)(=O)c2ccc(F)cc2)O[C@@H]1CO)C1CCC1,-9.7,·,·,·
CCC(C)Nc1nc(-c2ccccn2)nc2ccccc12 (stereo not drawn),62.2*,4.0,-0.8,47.3
Cc1ccc(C(=O)NC(=S)Nc2ccccc2C(F)(F)F)cc1,0.2,8.2,-0.1,-87.1*
Cc1ccc(C(=O)NC(=S)NNC(=O)CCN2CCOCC2)cc1,39.6*,7.1,-1.6,42.0
O=C(Cc1ccccn1)N[C@@H]1CC[C@@H](CC(=O)N2CCCCC2)O[C@@H]1CO,-6.6,·,·,·
